Measurements published in PubChem BioAssay AID463173 (ICCB-Longwood Screening Facility, Harvard Medical School, 2010).
The whole screen tested about 52,000 compounds, of which about 4,300 (8.3%) were called active. The sample as a whole holds a higher share of actives than the screen did. A number with no mark means an inactive call. No stated cut-off is given here; in the data, active means survival mostly below about 52% (no sharp cut-off); inactive means mostly above about 56%.

System: DeltatarO mutant
Experiment: S. aureus survival, RN4220 and DeltatarO strains – OD600, teichoic acid synthesis inhibitors, primary screen (AID 463173)
Settings: S. aureus RN4220 wild type/DeltatarO growth, OD600, 18 h, active compounds read low, screened at 18.75 µg/mL (by protocol)

Compound	survival
COc1ccc2c(Sc3ccccc3)c(C(=O)NCc3cc(Br)ccc3OC)[nH]c2c1	95%
Cc1ccc(C(=O)N2CCn3c4c(c5cc(C)ccc53)CCCC42)cc1 (stereo unspecified)	-1% (active)
O=C(Nc1ccc2oc(-c3cccnc3)nc2c1)c1ccc(-c2ccccc2)o1	45% (active)
CCc1[nH]nc2c1C1(C(=O)Nc3ccc(Cl)cc31)C(C#N)=C(N)O2 (stereo unspecified)	78%
Cc1cc(C)c(NC(=O)c2cc(S(=O)(=O)NCCC3=CCCCC3)ccc2F)c(C)c1	85%
COc1cccc(N2CC(NC(=O)c3ccc(S(=O)(=O)N4CCCCC4)cc3)CC2=O)c1 (stereo unspecified)	92%
Cc1cccc(Oc2nc3c(c(=O)n(C)c(=O)n3C)n2C)c1	123%
Cn1c(=O)oc2cc(S(=O)(=O)CCC(=O)N3CCN(c4cccc(Cl)c4)CC3)ccc21	81%
COCCNC(=O)c1c(NC(=O)c2cc(=O)c3cc(Cl)ccc3o2)sc2c1CCCC2	49%
COc1ccc(-c2cc(C(=O)Nc3ccc4c(c3)OCO4)no2)cc1OC	65%
COc1ccc(CCNC(=O)c2ccc(-n3c(C)cc4c3CCC(C)C4)cc2)cc1OC (stereo unspecified)	52% (active)
CSc1nnc2[nH]c(=O)cc(C)n12	69%
COc1cccc(C(c2sc3nc(-c4ccco4)nn3c2O)N2CCC(C)CC2)c1 (stereo unspecified)	78%
O=C(Cn1c(-c2cccs2)cc2cc(F)ccc21)NCCc1ccc(Cl)cc1	91%
CCOC(=O)c1ccccc1NC(=O)Nc1cc2c(cc1N1CCCCC1)n(C)c(=O)n2C	76%
O=C1CC(c2nnc(Cc3c(F)cccc3Cl)o2)CN1c1ccccc1 (stereo unspecified)	129%
Cc1ccc2nc(-c3ccc(Cl)c(NC(=O)c4cccc([N+](=O)[O-])c4C)c3)oc2c1	126%
CCN(Cc1ccc(OC)cc1)c1ccc(-c2nc(-c3ccncc3)no2)cc1[N+](=O)[O-]	41% (active)
Cc1cccc(OCc2cc(=O)n3c(-c4ccccc4)csc3n2)c1C	77%
COc1ccc(CNC(=O)c2cc(-c3ccc(C)cc3)nc3n[nH]c(-c4ccc(Br)cc4)c23)cc1	74%
CCCCN1CC(c2nc3ccccc3n2CCCCOc2cc(C)cc(C)c2)CC1=O (stereo unspecified)	33% (active)
O=C(NCCN1CCOCC1)c1cnn2c(C(F)F)cc(-c3ccccc3)nc12	86%
CC(=O)N1CCCc2cc(S(=O)(=O)N3CCCC(C(=O)NCc4ccccc4Cl)C3)ccc21 (stereo unspecified)	95%

Compound	survival
CCCSc1ncc(Cl)c(C(=O)Nc2sc3c(c2C(=O)NCCOC)CCCC3)n1	92%
COc1ccc(NC(=O)c2cc(S(=O)(=O)N3CCCCC3)cn2C)cc1Cl	78%
O=C(NCCc1ccc(Cl)cc1)c1nnc(Cc2ccc(Cl)cc2Cl)o1	96%
COc1ccc(OCC(O)Cn2c(=N)n(CCN3CCCCC3)c3ccccc32)cc1 (stereo unspecified)	46%
COc1ccc(NC(=O)C(=O)Nc2ccc3nc4n(c(=O)c3c2)CCCCC4)c(OC)c1	84%
Cc1cc(C)cc(NC2=C(c3ccccc3)C(=O)c3ccccc32)c1	39% (active)
Cc1csc(-c2cc3ccccc3oc2=O)n1	85%
COc1ccccc1CC(NC(C)=O)C(=O)N1CCN(C(=O)c2cccs2)CC1 (stereo unspecified)	97%
Cc1cc(C)cc(Nc2cc(-c3ccccc3)nc(C)n2)c1	8% (active)
O=C(COc1ccccc1Cl)Nc1nnc(S(=O)(=O)N2CCCCCC2)s1	70%
Fc1ccc(N2CCN(c3ncnc4[nH]ncc34)CC2)cc1	95%
Cc1ccc(NC(=O)CCC(=O)N2Cc3ccccc3Oc3ncccc32)cc1Cl	83%
CCOC(=O)c1cc(S(=O)(=O)N2CCN(c3cccc(C)c3C)CC2)[nH]n1	81%
COC(=O)c1ccc(NC(=O)N2CCC(CN3CCc4ccccc4C3)CC2)cc1	6% (active)
Cc1ccc2occ(CC(=O)Nc3nnc(C(C)C)s3)c2c1	70%
COc1ccc(C(=O)OCc2cc(=O)n3nc(-c4cccs4)sc3n2)cc1	60%
CCOC(=O)c1c(C)[nH]c(CCC(=O)NCc2ccc(OC)c(OC)c2)c1C	81%
Cc1cc(C)c2nc(N(Cc3cccnc3)C(=O)CCS(=O)(=O)c3ccccc3)sc2c1	83%
COc1cccc(CN2CCc3nc(N4CCN(C)CC4)ncc3C2)c1	84%
CN(C)C(=O)c1c(N)no[n+]1[O-]	56% (active)
Cc1cccc(CNC(=O)C2CCN(c3nnc(-n4c(C)ccc4C)s3)CC2)c1	95%
COc1ccc(S(=O)(=O)N2CCC(Oc3ccc(-n4cnnn4)cc3)CC2)cc1	90%
COc1ccc(CNCCC(c2ccc(C)cc2)c2ccco2)cc1 (stereo unspecified)	64%

Compound	survival
Cc1ccc(-n2c(=O)cc(N3CCN(c4ccccc4Cl)CC3)[nH]c2=O)cc1	25% (active)
NC(Cc1c[nH]c2ccccc12)C(=O)NCc1ccccc1 (stereo unspecified)	92%
Cc1ccc(C)c(NC(=O)CN(CCc2ccccc2)S(=O)(=O)c2ccccc2)c1	46% (active)
CCCS(=O)(=O)N1CCC(N2CCN(Cc3ccc(F)cc3)C(=O)C2=O)CC1	83%
Cc1nc2c(-c3ccccc3)c(C)[nH]n2c(=O)c1Cc1ccc(Br)cc1	7% (active)
Cc1nc(N2CCOCC2)c2c(C(=O)N3CCN(c4ccc(Cl)cc4)CC3)c(C)oc2n1	92%
CCn1c2ccccc2c2cc(CN3CCN(Cc4ccc(OC)c(OC)c4)CC3)ccc21	17% (active)
CCc1ccc(-c2nc3cc(NC(=O)c4ccc(F)cc4)ccc3o2)cc1	83%
CC(C)N(C(=O)CSc1nnc(Cn2nnc3ccccc32)n1C)C(C)C	81%
CCOCCc1nn2c(=O)cc(COC(=O)c3ccco3)nc2s1	88%
Cc1ccc(NCc2nnc(SCC(=O)N3CCOCC3)o2)c(C)c1	74%
Cc1cc(C)cc(NC(=O)Cn2c(=O)n(CC(=O)NCCc3ccccc3)c(=O)c3ccccc32)c1	62%
Cc1ccc(NC(=O)c2nnn(Cc3cccc(C(F)(F)F)c3)c2N)c(C)c1	86%
O=C(O)c1ccccc1SC1CC(=O)N(Cc2ccccc2)C1=O (stereo unspecified)	81%
O=C(O)CSc1nc2c(c(C(F)(F)F)n1)CCc1ccccc1-2	96%
CCc1ccc(-n2nc3ccc(NC(=O)c4cc5ccccc5o4)cc3n2)cc1	65%
Cc1ccccc1N(C)S(=O)(=O)c1nnc(NC(=O)c2ccccc2F)s1	27% (active)
CC(C)(C)OC(=O)N1CCC(c2c(C(=O)NCc3ccccc3)cnn2-c2ccc(F)cc2)CC1	128%
Clc1ccc(CNc2cc(-c3ccccc3)nc3nncn23)cc1	50%
Cc1noc(/C=C/c2cccs2)c1S(=O)(=O)N1CCC(C(=O)Nc2ccc(F)c(Cl)c2)CC1	52%
CCc1ccc(-n2nc(CO)c(C(=O)NC(C)c3ccc(Cl)cc3)n2)cc1 (stereo unspecified)	58%
Cc1cccc(-n2c3nc(=O)n(C)c(=O)c-3cc3ccc(Cl)cc32)c1C	81%
COc1ccc(-c2nc3n(n2)C(c2cccc(C)c2)C(C(N)=O)=C(C)N3)cc1OC (stereo unspecified)	93%

Compound	survival
Cc1ccc(NS(=O)(=O)c2ccc(-c3cc(C)no3)cc2)c(Br)c1	75%
COC(=O)C12CC3CC(CC(C(=O)OC)(C1)C3=O)C2=O	116%
Cc1cccc(CS(=O)(=O)Cc2ccc(C(=O)NCc3ccc(Cl)cc3)o2)c1	130%
COc1ccc(NC(=O)Cn2cnc3sc(C)c(S(=O)(=O)N4CCN(c5ccccc5OC)CC4)c3c2=O)cc1OC	67%
COC(=O)c1ccc(Cl)cc1NC(=O)N(Cc1ccc(C)o1)C1CCN(C(C)=O)CC1	95%
COc1ccc(C(=O)Nc2nnc(C(C)C)s2)cc1OC	55%
CCOc1ccc(CCNC(=O)c2ccc(CS(=O)Cc3cccc(Cl)c3)o2)cc1 (stereo unspecified)	50%
Cc1ccc(CN(C(=O)COc2ccccc2Cl)c2ccccn2)o1	59%
CCOc1cc(-c2nc(-c3ccc(-c4ccc(OC)cc4)nc3OC)no2)cc(OCC)c1OCC	75%
O=C(CN1C(=O)COc2ccc(S(=O)(=O)N3CCCCCC3)cc21)Nc1cccc(Cl)c1	60%
Cc1ccc(Sc2c(C)nn(C(=O)c3ccc(Br)cc3)c2C)cc1	16% (active)
COC(=O)c1sc2cccc(F)c2c1S(=O)(=O)Nc1cc(C)c(Cl)cc1OC	89%
CC(C)Oc1ccc(CSCCN)cc1	90%
Cc1cc(OC(C)C(=O)N(Cc2ccco2)Cc2ccccc2F)cc(C)c1Cl (stereo unspecified)	81%
CCc1ccc(OCCCSc2nc(-c3ccc(C(C)(C)C)cc3)nc3cc(=O)[nH]n23)cc1	80%
CCCCNS(=O)(=O)c1ccc(N2CCCCS2(=O)=O)cc1	66%
COc1cc2nc(NCC(C)c3ccccc3)n3nc(-c4ccccc4)nc3c2cc1OC (stereo unspecified)	61%
O=C(Nc1cccc(C(F)(F)F)c1)Nc1cccs1	-3% (active)
COc1ccc(NC(=O)CCn2c(=O)c3cccn3c3ccccc32)c(OC)c1	47% (active)
CCOC(=O)c1cc(-c2ccc(OC)c(S(=O)(=O)NC3CCCCC3)c2)on1	89%
Cc1ccc(S(=O)(=O)CC(=O)Nc2nc3c(C)cc(C)cc3s2)cc1	96%
CSc1ccc(NC(=O)N2C3CCC2CC(O)(c2cccnc2)C3)cc1 (stereo unspecified)	79%
